# Calls of active or inactive are those of the source.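 The calls were made as follows, unless noted: active = visually confirmed hit in the image check and inhibition above 20%; inconclusive = visually confirmed hit but inhibition not above 20%; inactive = no visual hit in the image check.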
# Tests used:
# [1] = inhibitors of TNFa-induced NFkB p65 translocation, primary screen, imaging, HUVEC, MLSMR starter and 10KST1 sets (AID 438;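 active = inhibition above 20% together with a positive visual image hit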;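 also: compound added about 3h40 before a 20 min TNFalpha stimulation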;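 as to inhibition: signal is the nuclear over cytoplasmic p65 intensity ratio per well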); settings: HUVEC TNFa-induced p65 nuclear translocation; cell count: measured here: nuclei count (cytotoxicity indicator), at 2.08 µM unless noted; inhibition: at 2 µM, stronger effect = higher value unless noted
# [2] = reduction of polyQ htt aggregates in cells – imaging, exon1htt(103Q)mCFP cells, high-content imaging, primary screen (AID 483;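 active = visual image review flags a hit and inhibition of aggregation exceeds 20%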;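 also: compound exposure lasted 3 days before fixation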;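 as to nuclei count: percent of the per-plate median nuclei count of sample wells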); settings: exon1htt(103Q)mCFP cell line, aggregate imaging, at 2 µM; inhibition of aggregation: stronger effect = higher value; nuclei count: measured here: cell count, toxicity
# [3] = endothelial E-selectin expression blockers – imaging, HUVEC, immunofluorescence, MLSMR starter and 10KST1 sets, primary screen (AID 487); settings: HUVEC TNFalpha-induced E-selectin immunofluorescence imaging, at 2 µM; inhibition: stronger effect = higher value; nuclei count: measured here: cell number, toxicity;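 as to inhibition: signal is fraction of cell area covered by stained E-selectin grains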;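 as to nuclei count: 100% = median nuclei count of all wells on the same plate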
# [4] = biological target: Voltage-gated potassium channel subunit beta-2 (Rattus norvegicus) (UniProt P62483); assay: inhibitors of rat Kvbeta2 reductase activity – biochemical, NADPH fluorescence, primary screen (AID 622;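 active = fluorescence slope higher than the sample average by over 3 SD, cut at about -0.22 in these data, passing the limit was not always enough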;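 also: slope of raw intensity against log time taken from 70 to 1610 s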); settings: recombinant KvBeta, 4-cyanobenzaldehyde reduction, at 10 µM, stronger effect = higher value
# Sequence of Voltage-gated potassium channel subunit beta-2 (Rattus norvegicus) (P62483 whole entry, looked up): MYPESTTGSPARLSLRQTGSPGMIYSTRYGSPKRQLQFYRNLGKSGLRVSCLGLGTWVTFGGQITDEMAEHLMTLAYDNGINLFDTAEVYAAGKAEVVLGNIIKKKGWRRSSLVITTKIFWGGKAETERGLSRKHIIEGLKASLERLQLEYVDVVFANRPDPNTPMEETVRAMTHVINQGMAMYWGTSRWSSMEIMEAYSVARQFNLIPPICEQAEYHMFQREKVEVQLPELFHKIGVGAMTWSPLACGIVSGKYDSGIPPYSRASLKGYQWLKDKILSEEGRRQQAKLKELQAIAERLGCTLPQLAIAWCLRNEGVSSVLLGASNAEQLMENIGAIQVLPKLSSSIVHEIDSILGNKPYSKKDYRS
# [5] = biological target: Voltage-gated potassium channel subunit beta-2 (Rattus norvegicus) (UniProt P62483); assay: enhancers of rat Kvbeta2 NADPH turnover – biochemical, NADPH fluorescence, primary screen (AID 623;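 active = NADPH fluorescence slope more negative than the mean of all samples by about 3 SD, 99.7% confidence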;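 also: fluorescence intensity change per second fitted from 20 to 320 s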); settings: Recombinant KvBeta, NADPH fluorescence decrease slope, 10 min; at 10 µM; stronger effect = lower value
# [6] = biological target: Alpha-2C adrenergic receptor (Homo sapiens) (UniProt P18825); assay: compounds altering alpha2C-coupled GIRK flux – cell-based, HEK293 alpha2C/GIRK1/2, thallium flux, primary screen (AID 624;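 active = fluorescence slope after compound addition differing from the mean of all screened samples at 99.7% confidence, in either direction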;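 also: slope of fluorescence ratio to pre-addition baseline per second over 15 to 24 s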); settings: thallium flux BTC fluorescence, at 10 µM, actives lie on both sides
# Sequence of Alpha-2C adrenergic receptor (Homo sapiens) (P18825 whole entry, looked up): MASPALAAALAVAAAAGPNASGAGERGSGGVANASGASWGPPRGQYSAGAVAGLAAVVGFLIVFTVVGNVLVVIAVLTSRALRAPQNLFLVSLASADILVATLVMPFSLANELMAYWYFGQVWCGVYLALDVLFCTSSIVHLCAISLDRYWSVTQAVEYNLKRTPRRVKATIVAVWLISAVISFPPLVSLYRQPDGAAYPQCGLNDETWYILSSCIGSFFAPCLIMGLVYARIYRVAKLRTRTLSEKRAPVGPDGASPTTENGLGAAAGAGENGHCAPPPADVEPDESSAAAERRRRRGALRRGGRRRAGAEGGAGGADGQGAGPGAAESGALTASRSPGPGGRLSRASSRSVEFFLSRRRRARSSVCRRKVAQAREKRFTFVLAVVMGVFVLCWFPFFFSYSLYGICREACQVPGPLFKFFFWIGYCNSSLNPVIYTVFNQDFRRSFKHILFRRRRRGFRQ
# [7] = blockers of RIG-like receptor reporter activation – cell-based, Sendai virus stimulus, luciferase, 10K MLSCN set, TLR/RLR signaling modifier project, primary screen (AID 602276;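 active = inhibition at or above 50% at 10 µM; inactive = inhibition below 50%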;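 also: firefly luciferase from ISG56 promoter only with Renilla not read in this screen; 0% = Sendai virus plus DMSO and 100% = medium plus DMSO without virus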); settings: HEK293 RL24 IRF3 luciferase reporter, at 10 µM, stronger effect = higher value
# [8] = TLR3 IRF3 reporter activation blockers – cell-based, poly I:C stimulus, luciferase, 10K MLSCN set, primary screen (AID 602277;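 active = inhibition of the reporter signal at or above 50%; inactive = inhibition below 50%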); settings: HEK293-TLR3 RL24 IRF3 luciferase reporter, at 10 µM, stronger effect = higher value
# [9] = Primary imaging screen for DUSP6 inhibitors that restore phospho-Erk in transfected HeLa cells, chemical complementation (AID 609;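 active = compounds giving at least 50% inhibition in the cell-based MKP-3 phosphatase rescue imaging test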;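 as to inhibition: phospho-Erk level distribution per well compared with pooled transfected vehicle control wells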); settings: HeLa MKP-3 transfected, phospho-Erk imaging KS statistic, at 10 µM
# [10] = biological target: Dual specificity protein phosphatase 6 (Homo sapiens) (UniProt Q16828); assay: as above; settings: HeLa MKP-3 transfected, phospho-Erk imaging KS statistic, at 10 µM, stronger effect = higher value
# Sequence of Dual specificity protein phosphatase 6 (Homo sapiens) (Q16828 whole entry, looked up): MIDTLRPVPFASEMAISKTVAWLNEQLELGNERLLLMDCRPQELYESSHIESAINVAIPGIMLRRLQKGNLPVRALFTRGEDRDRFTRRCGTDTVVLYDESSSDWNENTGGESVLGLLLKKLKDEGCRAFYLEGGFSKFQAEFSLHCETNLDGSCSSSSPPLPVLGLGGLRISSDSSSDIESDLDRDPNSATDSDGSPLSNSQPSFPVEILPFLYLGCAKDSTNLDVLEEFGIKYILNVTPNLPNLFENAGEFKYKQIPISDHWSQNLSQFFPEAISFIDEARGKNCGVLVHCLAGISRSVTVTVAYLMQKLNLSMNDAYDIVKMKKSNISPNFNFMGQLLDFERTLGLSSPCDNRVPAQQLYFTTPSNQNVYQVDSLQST
# [11] = biological target: Muscarinic acetylcholine receptor M4 (Homo sapiens) (UniProt P08173); assay: M4-linked GIRK flux change, two-sided – cell-based, HEK293 M4/GIRK, thallium flux, BTC-AM, M4 allosteric agonist project, primary screen (AID 625;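 active = fluorescence slope after compound addition differing from the mean of all tested samples at 99.7% confidence, mostly higher but some lower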;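 also: thallium influx through GIRK channels coupled to M4 in HEK293 cells with BTC-AM dye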); settings: at 10 µM, actives lie on both sides
# Sequence of Muscarinic acetylcholine receptor M4 (Homo sapiens) (P08173 whole entry, looked up): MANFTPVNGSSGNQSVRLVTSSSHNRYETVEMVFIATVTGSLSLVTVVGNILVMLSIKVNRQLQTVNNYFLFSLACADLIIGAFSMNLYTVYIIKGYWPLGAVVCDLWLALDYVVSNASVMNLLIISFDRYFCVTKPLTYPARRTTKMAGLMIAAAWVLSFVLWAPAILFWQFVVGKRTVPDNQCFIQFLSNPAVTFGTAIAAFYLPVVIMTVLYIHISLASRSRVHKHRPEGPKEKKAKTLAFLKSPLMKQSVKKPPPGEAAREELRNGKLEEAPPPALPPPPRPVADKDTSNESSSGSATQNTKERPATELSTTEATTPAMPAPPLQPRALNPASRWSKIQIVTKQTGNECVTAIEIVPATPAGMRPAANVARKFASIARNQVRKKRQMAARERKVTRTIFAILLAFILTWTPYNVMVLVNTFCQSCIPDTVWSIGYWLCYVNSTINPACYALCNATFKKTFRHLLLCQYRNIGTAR
# [12] = inhibitors of larval lipid processing in zebrafish, primary screen, whole organism, PED6 fluorescence, gall bladder and intestine (AID 686;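 active = a full or partial loss of lipid-probe fluorescence in the fish gall bladder, intestine or both, judged by eye; inactive = no fluorescence loss, or compound toxic to the fish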;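 also: larvae 5 to 7 days old with five fish per well; signal comes from phospholipase A2 cleavage of quenched PED6 carried via bile; overnight exposure to compound and PED6 before scoring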); settings: Zebrafish larvae PED6 lipid processing, fluorescence scoring
# [13] = loss of swimming-algae plug formation – whole organism, Chlamydomonas reinhardtii, WT vs cilia-less mutant, absorbance, 96-well, primary screen (AID 463189;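 active = inhibition at or above 50% relative to wild type and mutant plate controls; inactive = inhibition below 50%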;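 also: 0% = wild type cc124 cells in DMSO and 100% = ciliumless bld1 mutant cells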); settings: Chlamydomonas reinhardtii gravitaxis, OD600 absorbance, 2 days; at 10 µM; stronger effect = higher value
# [14] = measured here: cell density z-score
# [15] = measured here: nuclear c-Myc green intensity z-score
# [16] = measured here: nuclear pErk red intensity z-score, stronger effect = higher value
Structure (SMILES),cell count [1],inhibition [1],inhibition of aggregation [2],nuclei count [2],inhibition [3],nuclei count [3],fluorescence slope [4],NADPH fluorescence slope [5],slope [6],inhibition [7],inhibition [8],"z-score [9, 14]","z-score [9, 15]","z-score [9, 16]",inhibition [10],fluorescence slope [11],outcome [12],inhibition [13]
CC(=O)C1C(=O)NC23CCCCC2C1c1ccccc1O3 (centres undefined),622,3.3% (inactive),2.2% (inactive),109%,25.3% (inactive),99.5%,-0.357 (inactive),4e-05 (inactive),0.0063 (inactive),4.02% (inactive),14.8% (inactive),–,–,–,–,–,–,–
CCCC12CN3CN(C1)CC(CCC)(C3)C2O (centres undefined),527,5.6% (inactive),–,–,-164% (inactive),146%,-0.474 (inactive),-0.000119 (inactive),–,–,–,0.514,1.99,-1.5,7.42% (inactive),0.00532 (inactive),inactive,-2.85% (inactive)
Cn1c(O)c(C=NCCCNC2CCCCC2)c(=O)n(C)c1=O,420,1.2% (inactive),–,–,-81.5% (inactive),131%,-0.469 (inactive),-0.000127 (inactive),–,–,–,0.261,-0.315,-0.515,26.5% (inactive),0.00413 (inactive),inactive,-2.14% (inactive)
CN(C)CCOC(=O)c1cn(Cc2ccccc2)c2ccccc12,639,-9.5% (inactive),–,–,-111% (inactive),182%,-0.507 (inactive),-6.8e-05 (inactive),–,–,–,1.72,-0.185,-0.202,-6.06% (inactive),0.00681 (inactive),inactive,37% (inactive)
CC1CN=C(Nc2ccc(N(C)C)cc2)S1 (centres undefined),666,0.8% (inactive),–,–,-22.4% (inactive),136%,-0.464 (inactive),-5.1e-05 (inactive),–,–,–,-0.332,0.426,-0.395,3.49% (inactive),0.00379 (inactive),inactive,9.45% (inactive)
CCCCc1nc(N2CCNCC2)c(C#N)c2c1CSC(C)(C)C2,519,-12.8% (inactive),–,–,-143% (inactive),135%,-0.49 (inactive),-0.000122 (inactive),–,–,–,0.415,-0.261,0.643,7.42% (inactive),0.00482 (inactive),inactive,55.2% (active)
COC(=O)C(c1ccccc1)N1CCCCCC1 (centres undefined),730,0.3% (inactive),–,–,20.3% (inactive),165%,-0.406 (inactive),-3.5e-05 (inactive),–,–,–,-0.512,1.36,1.38,-11.4% (inactive),0.0047 (inactive),inactive,-6.36% (inactive)
C=CCOC(=O)C1=C(C)OC(N)=C(C#N)C12C(=O)N(CN1CCOCC1)c1ccccc12 (centres undefined),388,0.7% (inactive),–,–,-73.4% (inactive),88.4%,-0.515 (inactive),2.9e-05 (inactive),–,–,–,-0.108,0.314,1.06,-4.59% (inactive),0.00467 (inactive),inactive,39.6% (inactive)
COc1ccc(S(=O)(=O)NC(CC(=O)N2CCC3(CC2)OCCO3)c2ccco2)cc1 (centres undefined),633,6.7% (inactive),16.2% (inactive),86.8%,-121% (inactive),144%,-0.451 (inactive),-0.000345 (inactive),0.00534 (inactive),17.9% (inactive),22.1% (inactive),–,–,–,–,–,–,–
Nc1c(C(=O)NCc2ccco2)c2nc3ccccc3nc2n1CCN1CCCCC1,676,18.1% (inactive),–,–,50.8% (inactive),138%,-0.0963 (inactive),-2.8e-05 (inactive),–,–,–,-0.477,2.3,-0.0288,-6.06% (inactive),0.00537 (inactive),inactive,131% (active)
Cc1ccc(OCC(=O)NCCN2CCN(C(=O)COc3ccc(C)cc3)CC2)cc1,635,-0.2% (inactive),9.1% (inactive),94.7%,-103% (inactive),103%,-0.611 (inactive),-2.9e-05 (inactive),0.00522 (inactive),-9.99% (inactive),-18.3% (inactive),–,–,–,–,–,–,–
C=CCOC(=O)C1=C(C)OC(N)=C(C#N)[C@@]12C(=O)N(CC(N)=O)c1ccccc12,473,-1.4% (inactive),–,–,-499% (inactive),193%,-0.441 (inactive),-5.7e-05 (inactive),–,–,–,0.623,-0.273,0.824,2.71% (inactive),0.00506 (inactive),inactive,1.7% (inactive)
CCCCCCOc1ccc(CN2CCN(C)CC2)cc1,302,-5% (inactive),2.1% (inactive),107%,-127% (inactive),128%,-0.46 (inactive),-0.000138 (inactive),0.00769 (inactive),25.8% (inactive),8.4% (inactive),–,–,–,–,–,–,–
COc1ccc2c(c1OC)C(=O)OC2c1c(O)n(C2CCCCC2)c(=O)[nH]c1=O (centres undefined),572,-9.7% (inactive),–,–,-2.8% (inactive),150%,-0.379 (inactive),-7.1e-05 (inactive),–,–,–,0.755,0.301,0.433,15.9% (inactive),0.00555 (inactive),inactive,6.27% (inactive)
